Measured values reported in PubChem BioAssay AID1159580 (chemical genetic matrix, 2015).
Values joined by “and” are separate entries in the source; they are usually repeats but may differ in a detail not shown here. Identical values can stand only once. In all, about 5,500 compounds went through this assay and about 2,000 (36%) were called active. Roughly 18% stayed inconclusive and do not appear here. No stated cut-off is given here; in the data, active means normalized growth mostly below about 0.91 (no sharp cut-off); inconclusive means no clear call, values can overlap the other calls; inactive means mostly above about 0.92. The list shows a part of the results.

Test: chemical genetic growth profiling, strain panel (AID 1159580);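 further: tested at 20 µM; growth read once vehicle control cultures reached saturation at 30 °C; 1 = growth at the plate median or of vehicle wells; lower values mean less growth of the strain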
Conditions: S. cerevisiae deletion strains, growth OD

Measured: normalized growth

O=c1[nH]oc2c1CCNC2
inactive: locus YAL013W, strain DEP1, hits give low values 1 and 1.01 | locus YAL021C, strain ccr4, hits give low values 1.01 | locus YAL026C, strain drs2, hits give low values 1.01 | locus YAL030W, strain snc1, hits give low values 0.998 | locus YAL040C, strain CLN3, hits give low values 0.99 | locus YBL061C, strain skt5, hits give low values 1 | locus YBR009C, strain hhf1, hits give low values 0.987 | locus YBR021W, strain FUR4, hits give low values 1.01 | locus YBR023C, strain chs3, hits give low values 0.998 | locus YBR171W, strain sec66, hits give low values 0.985 | locus YBR229C, strain ROT2, hits give low values 1 | locus YBR231C, strain swc5, hits give low values 0.976 | locus YBR279W, strain paf1, hits give low values 1.01 | locus YCL011C, strain gbp2, hits give low values 1.01 | locus YCL016C, strain dcc1, hits give low values 1 | locus YCL029C, strain bik1, hits give low values 0.97 | locus YCL061C, strain MRC1 (second series), hits give low values 1 | locus YCL069W, strain vba3, hits give low values 1 | locus YCR088W, strain abp1, hits give low values 0.999 | locus YDL005C, strain med2, hits give low values 1 | locus YDL035C, strain GPR1, hits give low values 0.999 | locus YDL040C, strain nat1, hits give low values 0.992 | locus YDL074C, strain BRE1, hits give low values 1.04 | locus YDL101C, strain DUN1, hits give low values 1.01 | locus YDL134C, strain PPH21, hits give low values 1.01 | locus YDL185W, strain tfp1, hits give low values 0.964 | locus YDL192W, strain arf1, hits give low values 0.976 | locus YDR001C, strain nth1, hits give low values 0.996 | locus YDR069C, strain doa4, hits give low values 0.993 | locus YDR101C, strain arx1, hits give low values 0.997 | locus YDR137W, strain rgp1, hits give low values 1.02 | locus YDR150W, strain NUM1, hits give low values 0.996 and 0.999 | locus YDR159W, strain sac3, hits give low values 0.973 | locus YDR162C, strain NBP2, hits give low values 1.02 | locus YDR195W, strain ref2 0.947 | locus YDR297W, strain sur2, hits give low values 1.01 | locus YDR318W, strain mcm21, hits give low values 0.966 | locus YDR334W, strain swr1, hits give low values 1 | locus YDR335W, strain msn5, hits give low values 1 | locus YDR363W, strain ESC2, hits give low values 1.01 | locus YDR388W, hits give low values 0.986 | locus YDR392W, strain spt3, hits give low values 1.01 | locus YDR502C, strain sam2, hits give low values 1 | locus YEL003W, strain gim4, hits give low values 0.998 | locus YEL037C, strain rad23, hits give low values 0.999 | locus YEL061C, strain CIN8 (second series), hits give low values 0.998 | locus YEL061C, strain CIN8, hits give low values 0.999 | locus YER002W, strain NOP16, hits give low values 1 | locus YER015W, strain faa2, hits give low values 1.01 | locus YER016W, strain bim1, hits give low values 1 | locus YER110C, hits give low values 0.967 | locus YER111C, strain swi4, hits give low values 0.994 | locus YER155C, strain BEM2 (second series), hits give low values 0.978 | locus YER155C, strain BEM2, hits give low values 0.998 | locus YER167W, strain BCK2, hits give low values 0.973 | locus YFR010W, strain ubp6, hits give low values 1.01 | locus YGL078C, strain dbp3, hits give low values 0.994 | locus YGL086W, strain mad1, hits give low values 0.963 | locus YGL167C, strain pmr1, hits give low values 0.999 | locus YGL173C, strain kem1, hits give low values 1.01 | locus YGL227W, strain vid30, hits give low values 0.994 | locus YGL240W, strain doc1, hits give low values 0.988 | locus YGL248W, strain PDE1, hits give low values 1 | locus YGL253W, strain hxk2, hits give low values 1.02 | locus YGR078C, strain PAC10, hits give low values 1.03 and 0.994 | locus YGR135W, strain pre9, hits give low values 1.01 | locus YGR229C, strain SMI1, hits give low values 1.03 | locus YGR252W, strain gcn5, hits give low values 0.97 | locus YHR013C, strain ard1, hits give low values 0.998 | locus YHR027C, strain rpn1, hits give low values 1.01 | locus YHR030C, strain SLT2, hits give low values 0.992 and 1.01 | locus YHR079C, strain IRE1 (second series), hits give low values 1 | locus YHR079C, strain IRE1, hits give low values 1.03 | locus YHR094C, strain hxt1, hits give low values 0.973 | locus YHR129C, strain ARP1, hits give low values 1 | locus YHR142W, strain chs7, hits give low values 1.03 | locus YHR200W, strain rpn10, hits give low values 0.975 | locus YIL066C, strain RNR3, hits give low values 1.01 | locus YIL073C, strain SPO22, hits give low values 0.902 | locus YIL125W, strain kgd1, hits give low values 0.987 | locus YIR030C, strain dcg1, hits give low values 0.982 | locus YJL092W, strain hpr5, hits give low values 0.998 | locus YJL095W, strain BCK1 (second series), hits give low values 0.999 | locus YJL095W, strain BCK1, hits give low values 1.06 and 1.02 | locus YJL115W, strain asf1, hits give low values 1.01 | locus YJL129C, strain trk1, hits give low values 1 | locus YJL134W, strain LCB3, hits give low values 0.994 | locus YJL154C, strain vps35, hits give low values 0.995 | locus YJL164C, strain tpk1, hits give low values 1 | locus YJL166W, strain qcr8, hits give low values 0.965 | locus YJL168C, strain set2, hits give low values 0.988 | locus YJL187C, strain SWE1 (second series), hits give low values 1.02 | locus YJR043C, strain POL32, hits give low values 0.987 | locus YJR066W, strain TOR1, hits give low values 0.921 | locus YJR075W, strain HOC1, hits give low values 1.08
